# About 83,000 compounds went through this panel and 20% of them were active in at least one assay; those are over-represented in the sample as a whole.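 Interpretation: 100, growth as untreated; towards 0, rising growth inhibition; 0, no net growth; 0 to -100, cell death. Compounds scoring below 10 were considered active.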 Values without a mark were called inactive. The source made the active and inactive calls.
# Experiments:
# Assay in all cases: NCI-60 one-dose screen, 48 h (100 = growth as untreated, 0 = no growth, -100 = all killed)
# RPMI-8226 leukemia = details: 10 µM unless noted
# OVCAR-8 ovarian = details: 10 µM unless noted
# OVCAR-5 ovarian = details: 10 µM unless noted
# OVCAR-4 ovarian = details: 10 µM unless noted
# SK-OV-3 ovarian = details: 10 µM unless noted
# IGROV1 ovarian = details: 10 µM unless noted
# OVCAR-3 ovarian = details: 10 µM unless noted
# HS 578T breast = details: 10 µM unless noted
# NCI/ADR-RES ovarian = details: 10 µM unless noted
# T-47D breast = details: 10 µM unless noted
# BT-549 breast = details: 10 µM unless noted
# MDA-MB-435 melanoma = details: 10 µM unless noted
# SW-620 colon = details: 10 µM unless noted
# MCF7 breast = details: 10 µM
# HCT-116 colon = details: 10 µM unless noted
# HCC-2998 colon = details: 10 µM unless noted
# KM12 colon = details: 10 µM unless noted
SMILES,growth (RPMI-8226 leukemia),growth (OVCAR-8 ovarian),growth (OVCAR-5 ovarian),growth (OVCAR-4 ovarian),growth (SK-OV-3 ovarian),growth (IGROV1 ovarian),growth (OVCAR-3 ovarian),growth (HS 578T breast),growth (NCI/ADR-RES ovarian),growth (T-47D breast),growth (BT-549 breast),growth (MDA-MB-435 melanoma),growth (SW-620 colon),growth (MCF7 breast),growth (HCT-116 colon),growth (HCC-2998 colon),growth (KM12 colon)
COc1ccc2sc(N(Cc3cccnc3)C(=O)c3ccc(C#N)cc3)nc2c1,64.4%,80.7%,96.7%,105%,106%,98.1%,92.2%,85.1%,85.4%,78.3%,92.1%,66.5%,90.6%,87%,58.2%,82.6%,75.8%
COc1ccc(N(C)c2nc(N)nc3sc4c(c23)CCCC4)cc1,25.3%,14%,49.8%,36.2%,20.7%,17.2%,1.77% (active),26.9%,2.25% (active),70.3%,24%,-9.59% (active),28.7%,15.2%,1.18% (active),7.08% (active),7.2% (active)
CCOC(=O)C1=C(C)N=c2s/c(=C\c3cc(Cl)ccc3O)c(=O)n2C1c1ccc(OC)cc1 (stereo unspecified),78.6%,90.4%,93.1%,94.7%,104%,87.6%,95.5%,117%,85.6%,82%,102%,107%,103%,93.2%,72.2%,98.6%,94.2%
Oc1c(C(Nc2ccccn2)c2cccc(Oc3ccccc3)c2)ccc2cccnc12 (stereo unspecified),-50.6% (active),-85.2% (active),-84.1% (active),-96.7% (active),-90.1% (active),-91.7% (active),-96.6% (active),-47.6% (active),-81.1% (active),-71% (active),-74.5% (active),-90.1% (active),-88% (active),-83% (active),-85.3% (active),-84.5% (active),-89.9% (active)
COc1cccc2cc(N(C)c3nc(C)nc4ccsc34)ccc12,12.5%,6.47% (active),43.7%,35.5%,22.9%,15.5%,3.88% (active),17.7%,-6.94% (active),60%,13.3%,-16.1% (active),22.3%,16.9%,-0.926% (active),7.08% (active),-1.06% (active)
CCCCC(O)(c1ccc(Cl)cc1)C(CN1CCOCC1)c1ccc(Cl)cc1 (stereo unspecified),18.5%,22.3%,83.1%,32%,81.1%,40%,3.29% (active),40%,29.9%,32%,59.5%,26.2%,47.1%,17.7%,33.2%,24.6%,32.5%
CN1CCN(Cc2ccc(NC(=O)c3cncc(C#Cc4nc(N)nc5[nH]ncc45)c3)cc2C(F)(F)F)CC1,55.2%,100%,108%,88.8%,122%,109%,66.5%,99.1%,114%,93.5%,82.9%,81.5%,28%,69.1%,49.1%,133%,81.9%
COc1cc(C(=O)NN=C2c3ccccc3-c3ccccc32)cc(OC)c1OC,23%,34.5%,63.4%,55.5%,22.9%,32.3%,-1.71% (active),50.6%,23.3%,37.8%,43.3%,-22.6% (active),19.5%,11.9%,20.4%,77.9%,29.3%
COc1cccc(C(=O)NC(c2ccc(C)cc2)c2cc(Cl)c3cccnc3c2O)c1 (stereo unspecified),15.5%,1.23% (active),38.6%,24.9%,16.2%,-5.14% (active),30%,34.5%,6.12% (active),6.13% (active),12.3%,19.4%,14.1%,17.9%,19.2%,7.35% (active),20.7%
Oc1[nH]c2ccccc2c1N=Nc1nnc2n1N=C(c1ccccc1)CS2,92.8%,59.1%,101%,59.6%,89.8%,97.5%,88.4%,72%,105%,64.3%,72.8%,93.8%,106%,71.9%,86.4%,81.3%,95.2%
Cc1nn(-c2nc3ccccc3[nH]2)c2c1C(c1ccc(OCC(N)=O)cc1)CC(=O)N2 (stereo unspecified),126%,107%,102%,108%,106%,109%,111%,95%,109%,90.8%,105%,98.8%,88.7%,96%,101%,122%,109%
COc1cc(C2C(C#N)=C(N)OC3=C2C(=O)c2ccccc2C3=O)cc(OC)c1O (stereo unspecified),17.1%,33.7%,65.5%,81.9%,48.2%,62.1%,1.44% (active),6.8% (active),66.5%,88.4%,57.7%,-31% (active),13.4%,20%,22.5%,45%,14%
CCOc1ccc2c(c1)CN(Cc1ccc(Cl)cc1)CO2,43.3%,34.1%,90.9%,-27.4% (active),13.5%,71%,22.2%,-7.66% (active),43.7%,52.4%,112%,64.7%,69.6%,59.4%,38.7%,86.4%,57.7%
Cc1ccc(S(=O)c2ccc([N+](=O)[O-])c3nonc23)cc1 (stereo unspecified),91.3%,99.7%,118%,101%,112%,104%,94.5%,96.5%,114%,59.1%,95.4%,106%,29%,92.9%,68.9%,116%,109%
Nc1ccccc1-c1ccc(-c2ccc(Cl)cc2)c2c1[nH]c1ccccc12,42.1%,77%,91.2%,92.5%,106%,62.3%,79%,82.4%,77.2%,60.4%,85.4%,91.2%,78.2%,68.7%,52.8%,86.1%,66.6%
O=C(Nc1ncc(Cc2cccc(C(F)(F)F)c2)s1)C1COc2ccccc2O1 (stereo unspecified),76.9%,89.9%,87.4%,84.6%,100%,86.8%,90.6%,65.4%,87.3%,67.1%,90.7%,59.1%,81%,81.8%,83.3%,98.5%,76%
Oc1c(CN2CCN(c3ccccc3F)CC2)cc(Br)c2cccnc12,-0.421% (active),-49% (active),-19.3% (active),-81% (active),-8.19% (active),-34.1% (active),-86% (active),-10.3% (active),23.8%,14.3%,-53.8% (active),-48.3% (active),-13.5% (active),9.33% (active),-36.4% (active),30.7%,0.135% (active)
Cc1nc2ccccc2c(/C=C/c2ccc(F)cc2)c1C(N)=O,96.1%,104%,105%,95.5%,105%,97.4%,107%,106%,111%,90.8%,97.4%,107%,105%,69.7%,98.3%,128%,101%

# Source: PubChem BioAssay (NCI)
